# Test results published in the supplement of paper PMC6555819.
# Legend:
# Test in all cases: PBM binding z-score (relative to random genomic background probes); higher = stronger binding; sequences stand for … in GC…GCGATTGACAGCGTAGAATGAAGG
# [1] = tested on: FXR:RXRa (NR concentration 270 nM, RXRa partner concentration 90 nM)
# Method in brief: (§1)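 For binding z-scores, the reference was random background probes on custom Agilent 4×180K protein-binding microarrays. These arrays were incubated 1 h with ligand-free nuclear receptor dimers in PBS pH 7.4, 2% milk, 0.02% Triton X-100, 1 mM DTT, 0.2 mg/mL BSA and 0.4 mg/ml salmon testes DNA. Fluorescence was scanned after antibody detection of each partner (one per run) and regression-normalized.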
# [2] = tested on: LXRa:RXRa (NR concentration 270 nM, RXRa partner concentration 90 nM)
# Method in brief: as §1
# [3] = tested on: LXRa homodimer (NR concentration 270 nM)
# Method in brief: as §1
# [4] = tested on: LXRb:RXRa (NR concentration 270 nM, RXRa partner concentration 90 nM)
# Method in brief: as §1
# [5] = tested on: LXRb homodimer (NR concentration 270 nM)
# Method in brief: as §1
# [6] = tested on: PPARa:RXRa (NR concentration 270 nM, RXRa partner concentration 90 nM)
# Method in brief: as §1
# [7] = tested on: PPARg:RXRa (NR concentration 180 nM, RXRa partner concentration 90 nM)
# Method in brief: as §1
# [8] = tested on: PPARg:RXRa 270nM:90nM, anti-RXR (NR concentration 270 nM, RXRa partner concentration 90 nM)
# Method in brief: as §1
# [9] = tested on: PPARg:RXRa 30nM:10nM, anti-RXR (NR concentration 30 nM, RXRa partner concentration 10 nM)
# Method in brief: as §1
# [10] = tested on: PPARg:RXRa 90nM:30nM, anti-RXR (NR concentration 90 nM, RXRa partner concentration 30 nM)
# Method in brief: as §1
# [11] = tested on: PPARg:RXRa DBDmut IVT, anti-RXR (DBD mutation: RXRa K156A/R161A, NR concentration 270 nM, RXRa partner concentration 90 nM)
# Method in brief: as §1
# [12] = tested on: PPARg:RXRa IVT, anti-PPARg (NR concentration 270 nM, RXRa partner concentration 90 nM)
# Method in brief: as §1
# [13] = tested on: PPARg DBDmut:RXRa IVT, anti-PPARg (DBD mutation: PPARg1 K132A/R137A, NR concentration 270 nM, RXRa partner concentration 90 nM)
# Method in brief: as §1
# [14] = tested on: PPARg DBDmut IVT, anti-PPARg (DBD mutation: PPARg1 K132A/R137A, NR concentration 270 nM)
# Method in brief: as §1
# [15] = tested on: PPARg homodimer (NR concentration 180 nM)
# Method in brief: as §1
# [16] = tested on: PXR:RXRa (NR concentration 270 nM, RXRa partner concentration 90 nM)
# Method in brief: as §1
# [17] = tested on: PXR homodimer (NR concentration 270 nM)
# Method in brief: as §1
# [18] = tested on: RARa:RXR (NR concentration 270 nM, RXRa partner concentration 90 nM)
# Method in brief: as §1
# [19] = tested on: RARa homodimer (NR concentration 270 nM)
# Method in brief: as §1
# [20] = tested on: RARb:RXRa (NR concentration 270 nM, RXRa partner concentration 90 nM)
# Method in brief: as §1
Sequence,PBM binding z-score [1],PBM binding z-score [2],PBM binding z-score [3],PBM binding z-score [4],PBM binding z-score [5],PBM binding z-score [6],PBM binding z-score [7],PBM binding z-score [8],PBM binding z-score [9],PBM binding z-score [10],PBM binding z-score [11],PBM binding z-score [12],PBM binding z-score [13],PBM binding z-score [14],PBM binding z-score [15],PBM binding z-score [16],PBM binding z-score [17],PBM binding z-score [18],PBM binding z-score [19],PBM binding z-score [20]
CCTAGCAGGCCAATCTGGGTCATTCAAGGCTTGA,1.16,1.52,-0.318,0.813,-1.03,2.54,1.18,1.73,-0.272,0.958,3.81,4.05,-1.11,-0.944,0.0423,1.63,-0.53,1.04,-0.337,1.17
CAAACTAGGTCACGAAAGTTCAAAGTCGAATGAC,6.48,7.84,8.43,6.15,1.48,6.14,9.94,8.29,6.58,8.35,8.72,9.1,2.45,4.02,4.73,7.11,8.3,6.02,2.95,5.27
TAGCCTAGGTCAGATGGGGCCAGTATACGCTATA,2.75,1.56,-0.0271,1.38,-0.069,1.78,0.972,1.14,0.184,0.725,1.03,1.7,-0.854,-0.361,0.556,3.45,-0.272,1.24,-0.56,3.42
TCTATTAGTTGAAGGCCAACCGACGAGTCCGTTT,0.871,1.16,0.259,0.921,0.342,1.28,0.257,2.32,4.11,2.96,2.37,0.522,0.431,0.553,1.36,0.903,1.4,0.79,1.21,1.02
TGATATAGGTAAAGGTGAAAGTCGAACGATATGA,1.07,1.26,0.291,1.47,0.036,3.47,5.08,5.2,3.64,5.25,4.83,5.52,1.32,0.962,2.3,0.991,0.297,1.93,1.63,1.8
TCATATAGGTAATACAGGTAAAAGTCGGCATCTA,1.15,1.13,0.377,0.915,0.455,1.48,1.61,2.58,4.14,3.49,4.07,2.77,1.1,1.94,1.08,0.705,0.364,0.922,1.47,0.572
TCATATAGGTAATACAGGTGAAAGGCGGCATCTA,1.01,1.22,0.706,0.93,0.000841,2.25,2.3,3.69,4.62,4.1,4.33,3.42,1.73,1.03,1.29,1.04,0.592,1.33,1.69,0.697
GCTGCTAGGTCAACTTATGGTCAGCTAAAGCTCG,4.49,2.98,0.539,2.52,0.4,3.87,2.95,3.14,0.913,2.31,4.77,4.25,-0.352,-0.235,2.49,2.17,-0.587,3.6,0.316,4.4
TCATATAGGTAAAGGGTGAAAGTCGGTGTGGTAA,1.34,1.71,0.489,1.71,0.233,4.48,7.16,7.21,7.16,7.63,4.48,4.59,0.928,1.03,1.99,1.31,0.961,2.03,2.05,1.46
CGTCCAAGGTCGTAGGAGGTCAGTGAAGACAGAT,4.38,4.75,1.14,3.33,-0.833,4.12,1.79,2.5,0.257,1.32,0.632,1.67,-0.489,-0.725,2.21,5.77,1.8,4.37,0.332,3.82
GCTAGCAGGCCATTTGGGCCACTCAATGACGGGC,-0.514,-0.935,-0.951,-1.27,-1.17,-0.573,0.102,-0.789,-0.989,-1.19,0.571,0.308,-1.6,-2.1,-1.14,-0.943,-1.18,-1.05,-0.661,-0.143
AGTCAAAGTTCATCTAGGTAACGTAGGATATGCT,6.48,6.18,5.41,3.66,1.7,4.7,6.41,6.28,3.31,5.55,1.16,3.96,1.76,1.26,2.37,5.12,7.16,3.89,1.67,4.85
CCTACTGGGCTAAAAAGGTCATTGATGCCGATAA,3.31,3.96,3.16,3.89,0.0245,4.67,2.38,3.6,1.21,2.6,2.24,2.86,-0.829,-0.574,2.32,4.35,1.23,4.77,0.346,3.82
CCGAGTGGGTTATGGGGCATTCAGGCAACGGTGA,0.128,0.155,-0.051,0.764,-0.129,1.74,2.61,3.77,1.55,3.82,1.23,2.29,-0.951,-0.669,0.384,-0.309,0.21,0.0956,0.0265,0.461
CCAGACAGATGAGAAGGTAACTCAGCCTCGATTA,-0.147,-0.0249,0.532,-0.254,-0.206,-0.358,0.455,-0.402,-0.157,-0.366,0.125,-0.374,0.361,-0.388,1.08,-0.297,0.323,-0.00624,1.43,-0.0941
